35 molecules from PubChem BioAssay (NCI) can be followed below.

The panel holds about 83,000 compounds, 20% with a hit somewhere; the sample as a whole holds those more often.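 A percent growth of 40 corresponds to 60% growth inhibition; 0 means no net growth; -100 means all cells died. Active threshold: below 10.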 Unmarked numbers belong to inactive results. Activity calls are given as the source filed them.

The first experiment concerns SF-295 CNS. Nature of the experiment: NCI-60 one-dose screen, 48 h (100 = growth as untreated, 0 = no growth, -100 = all killed). Particulars: 10 µM unless noted.
For the molecule `Cc1nc(Nc2ccccn2)sc1C(=O)CC(SCC(=O)Nc1ccc(Cl)cc1)c1ccccc1F` (stereo not given), the growth was 2% (active).

`Cc1cccc(-c2nc(Nc3ccc(C)c(S(N)(=O)=O)c3)c3ccccc3n2)c1`: the growth was 5.63% (active).

With `CN(C)CCn1c2ccccc2c2nc3cc(C(F)(F)F)ccc3nc21`, the growth is 27.9%.

Regarding `S=C(Nc1ccccc1)Nc1ccc(OCc2nc3ccccc3[nH]2)cc1`, the growth was 24.2%.

Another experiment has as its system SF-539 CNS. The description is as above. Particulars: 10 µM unless noted.
Turning to `O=C1NC(=O)c2c1c1c3cc(Br)ccc3[nH]c1c1oc3ccc(F)cc3c21`, the growth is -68.5% (active).

For the molecule `C#CCOc1ccc(/C=N/Nc2nc(-c3ccc(F)cc3)cs2)cc1OC`, the growth was 70.6%.

Take `O=C1NC(=O)/C(=C/c2ccccc2OCc2cc3ccccc3nc2Cl)S1`: the growth was 70.8%.

On to `Cc1ccc(NCC(=O)Cn2cc(COc3ccc(C=Nc4cnc5ccccc5c4)cc3)nn2)cc1`, for which the growth is 104%.

Regarding `C/C(=N\N=C1/C(=O)Nc2ccccc21)c1ccc2c(c1)Nc1ccccc1S2`, the growth was 71.7%.

As to `C/C(=N\N=C1/C(=O)Nc2ccc(Cl)cc21)c1ccc2c(c1)Nc1ccccc1S2`, the growth was 3.26% (active).

Regarding `CCN(CC)c1ccnc(CNCCSC(c2ccccc2)(c2ccccc2)c2ccc(C)cc2)c1`, the growth is -97.5% (active).

With `Cc1cc2c(cc1Cl)C(=O)/C(=C/c1ccccc1)O2`, the growth was -98.5% (active).

For `COc1ccc(C(=O)/C=C/c2ccc(OCc3ccc(F)cc3)c(OC)c2)cc1OC`, the growth was -38.6% (active).

In the case of `COc1cc(OC)c2c3nc4cc(C)c(C)cc4nc3n(CCN(C)C)c2c1`, the growth was -83.5% (active).

As to `N=C1N=C(SCc2nc3ccccc3[nH]2)NC(=O)/C1=C/c1ccc(Cl)cc1`, the growth was 102%.

In the case of `COc1ccc(C2CC(c3ccc(S(=O)(=O)NCCNc4nc(Nc5ccc(F)cc5)nc(N(C)C)n4)cc3)=Nc3c(N)nc(N)nc3N2)cc1` (stereo not given), the growth is 75.4%.

For `O=C(Cn1nc(-c2ccccc2)ccc1=O)N/N=C/c1ccc(N2CCOCC2)cc1`, the growth is 90.5%.

Consider `CC1(C)CC[C@]2(C(=O)O)CC[C@]3(C)C(=CCC4[C@@]5(C)C[C@@H](O)[C@@H]6OC(c7cccc(Br)c7)OC[C@@]6(C)C5CC[C@]43C)C2C1` (stereo not given in full), for which the growth was 54.6%.

In the case of `COc1ccc(C(=O)/C=C/c2ccc(OCc3ccccc3)c(OC)c2)cc1OC`, the growth was -37.9% (active).

Turning to `O=C(N=Nc1c(O)[nH]c2ccc([N+](=O)[O-])cc12)c1ccc2nc(-c3ccccc3)[nH]c2c1`, the growth was 6.74% (active).

On to `C/C(=N\N=C\c1cc([N+](=O)[O-])ccc1Cl)c1ccc2c(c1)Nc1ccccc1S2`, for which the growth is 58.1%.

In the case of `C=C1CCC2C3(C)COC(c4ccc(F)cc4)OC3CCC2(C)C1C/C=C1/C(=O)OCC1O` (stereo not given), the growth was -85.5% (active).

Turning to `CCCSc1nc(NCCc2c[nH]c3ccccc23)c(C#N)c(-c2ccc(OC)cc2)n1`, the growth was 50.6%.

On to `N/C(=N\c1nc2ccccc2s1)NC(=O)Nc1ccccc1Br`, for which the growth is -75.6% (active).

Consider `O=C(Cn1c2c(sc1=O)[C@H]1[C@@H](O)[C@@H](O)[C@H](O)[C@@H]1CS2)N1CCOCC1`, for which the growth was 96.8%.

With `COC(=O)/C=C/c1cccc2c1C(=O)NC(C)(c1cc3ccccc3oc1=O)N2` (stereo not given), the growth is 73.2%.

With `Brc1ccc(-c2n(Cc3ccc4ccccc4c3)c(-c3ccccc3)c(-c3ccccc3)[n+]2Cc2ccc3ccccc3c2)cc1`, the growth is -100% (active).

For `COc1ccc(NC(=O)Cn2c3c(sc2=O)[C@H]2[C@@H](O)[C@@H](O)[C@H](O)[C@@H]2CS3)cc1`, the growth is 101%.

Turning to `Cc1cc2nc3c4ccccc4n(CCCN(C)C)c3nc2cc1C`, the growth is -69.4% (active).

As for `O=S(=O)(Nc1cccc(-n2cnc3cc(-c4ccc(O)cc4)ccc32)c1)C1CC1`, the growth is -11.6% (active).

With `CN(C)c1ccnc(CNCCSC2(c3ccc(C(F)(F)F)cc3)c3ccccc3C=Cc3ccccc32)c1`, the growth is -96.8% (active).

For `CN(C)c1nc(NCCNS(=O)(=O)c2ccc(C3=Nc4c(N)nc(N)nc4NC(c4ccc(C(F)(F)F)cc4)C3)cc2)nc(Nc2ccc(F)cc2)n1` (stereo not given), the growth is -65.4% (active).

`O=C(NN1C(=O)/C(=C/C=C/c2ccc([N+](=O)[O-])o2)SC1=S)c1ccc(Cl)cc1`: the growth was -95.2% (active).

With `COCOc1ccc2c(=O)c(C)c(C(=O)N[C@@H](Cc3ccccc3)C(O)C(=O)NCCc3ccc(OC)cc3)oc2c1` (stereo not given in full), the growth is 109%.

In the case of `C#CCOc1cc(N(CC)CC)ccc1C(C(=O)NC(C)(C)C)N(C(=O)C1CCc2cc(F)ccc2O1)c1ccc(Br)cc1` (stereo not given), the growth is 81.1%.
